# Source: PubChem (several laboratories)
# Sa ugtP lethal = kills S. aureus RN4220 lacking UgtP; S. aureus RN4220 ugtP deletion, OD600 growth, 16 h; growth inhibition, % (test concentration not listed); actives 0.54% (n = 330,000); AID 1259309; in the data active = growth inhibition above about 68%
# TcdB GH inh = blocks C. difficile toxin B glycohydrolase activity. P18177. TcdB glycohydrolase enzymatic assay, plate reader. inhibition, % at 9.99 µM. actives 0.24% (n = 350,000); in the data active = inhibition above about 10%
# MazF activator = increases E. coli MazEF RNase cleavage of RNA; P0AE70; FAM/BHQ RNA-DNA oligo cleavage fluorescence, 5 h; activation, % at 20 µM; actives 0.32% (n = 350,000); AID 504720; in the data active = activation above about 50%
# Mtb hypoxia rep = reduces hypoxia-regulated biosensor signal in M. tuberculosis. M. tuberculosis hypoxia-regulated fluorescent reporter, fluorescence. fluorescence inhibition, % (concentration not given with the values). actives 0.1% (n = 300,000). AID 1159583; in the data active = fluorescence inhibition mostly above about 23%, no sharp cut-off; inactive = mostly below about 17%
# PfHsp40 yeast = restores yeast growth despite PfHsp40 toxicity. S. cerevisiae expressing PfHsp40, growth rescue, ATP luminescence. actives 0.68% (n = 340,000). AID 504582. growth rescue, % at 12.5 µM; in the data active = growth rescue above about 28%, passing the limit was not always enough;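 note: yeast W303a lacking pdr1 and pdr3 grown in galactose medium; growth measured after three days at 30 °C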
# RN4220 kill = S. aureus RN4220 growth inhibition; OD600, 16 h; inhibition, % (concentration not given with the values); actives 0.33% (n = 330,000); in the data active = inhibition above about 85%
# Numbers stand for hits; n = inactive; u = inconclusive; x = no result given; + = active, no number. The list is not random: actives were taken first. Their share in the collection is about 1.3%.
SMILES,Sa ugtP lethal,TcdB GH inh,MazF activator,Mtb hypoxia rep,PfHsp40 yeast,RN4220 kill
O=[N+]([O-])c1cccc(-c2nc(-c3cccs3)c(-c3cccs3)[nH]2)c1,n,x,111,n,n,n
C[C@H](CO)N1C[C@H](C)[C@@H](CN(C)CC2CC2)Oc2c(NC(=O)Nc3ccc(F)cc3)cccc2C1=O,x,n,x,x,x,x
CO[C@@H]1CN(C)C(=O)c2ccc(NC(=O)c3nc4ccccc4s3)cc2OC[C@@H](C)NC[C@@H]1C,x,n,x,x,x,x
Cc1nn(-c2ccccc2)c(Cl)c1/C=C1\SC(=S)N(CCCCCC(=O)O)C1=O,n,n,n,n,n,n
Cc1ccc(S(=O)(=O)Nc2ccc3c(c2)C(=O)N([C@H](C)CO)C[C@H](C)[C@@H](CN(C)Cc2ccc(Cl)c(Cl)c2)OCCCC[C@H](C)O3)cc1,x,n,x,x,x,x
CO[C@H]1CN(C)C(=O)c2ccc(NS(=O)(=O)c3ccccc3)cc2OC[C@@H](C)N(Cc2cccnc2)C[C@H]1C,x,n,x,x,x,x
CC(=O)c1c(N2CCN(c3cccc(Cl)c3)CC2)nc(=S)n(-c2ccccc2)c1C,83,x,n,n,n,n
CN(C)c1ccc(C=NN(Cc2ccccc2)c2ccccc2)cc1,n,x,x,n,x,n
CCN(CC)S(=O)(=O)c1cccc(C(=O)NCC(c2ccccc2)N(C)C)c1 (configuration not stated),n,n,n,n,96.9,n
C[C@@H]1CCCCO[C@@H](CN(C)S(=O)(=O)c2ccc(Cl)cc2)[C@@H](C)CN([C@@H](C)CO)C(=O)c2cc(NC(=O)Nc3ccc4c(c3)OCO4)ccc2O1,x,n,x,x,x,x
O=C(O)c1cc(-c2ccc(/C=C3/SC(=S)N(Cc4ccccc4)C3=O)o2)ccc1Cl,101,n,n,n,n,97
C[C@@H]1CCCCO[C@@H](CN(C)Cc2ccc(C(=O)O)cc2)[C@H](C)CN([C@H](C)CO)C(=O)c2cc(NS(C)(=O)=O)ccc2O1,x,n,x,x,x,x
O=S(=O)(Oc1ccccc1-c1ccccc1)c1ccccc1,n,12,n,n,n,n
CO[C@H]1CN(C)C(=O)c2ccc(NC(C)=O)cc2OC[C@H](C)N(C(=O)c2ccncc2)C[C@H]1C,x,n,x,x,x,x
CNCC(CC1CCCCC1)NCC(Cc1ccccc1)NCCC12CC3CC(CC(C3)C1)C2 (configuration not stated),101,x,x,x,x,100
CCc1ccc2oc(-c3cc(N)ccc3Cl)nc2c1,n,14,n,x,n,n
Cc1cccc(Cn2nnc3c2C(=O)c2ccccc2C3=O)c1,86,x,n,n,n,n
O=C(Cc1ccncc1)NCC[C@H]1CC[C@H](NC(=O)C2CCC2)[C@@H](CO)O1,x,n,x,x,x,x
Cc1ccc(CSC2=NCCN2S(=O)(=O)c2ccc(C)cc2)cc1,x,n,n,x,x,x
O=c1ccn(C2OC(CO)C(O)C2O)c(=O)[nH]1 (configuration not stated),n,x,x,n,x,n
CC1CN(C(C)CO)C(=O)c2cccc(NC(=O)Nc3ccc(C(F)(F)F)cc3)c2OC1CN(C)C(=O)Nc1ccc(F)cc1 (configuration not stated),n,x,x,n,x,n
Cc1ccc(O)c(N=Cc2cc(Cc3ccccc3)cc([N+](=O)[O-])c2O)c1,n,n,n,n,124,n
CCN1C(=O)C2C(C)C3=C4C(CC5C(=O)N(CC)C(=O)C5C4[C@@]4(C)C(=NCC5CC5)OC(=O)N4C3=O)C2C1=O (some centres not stated),n,x,x,n,x,n
CCC(C)NC(=O)CSc1nc2cc(S(=O)(=O)N3CCOCC3)ccc2n1CC (configuration not stated),n,10.9,n,n,n,n
Nc1cc(SCc2ccc(Cl)cc2Cl)ncn1,n,n,56.3,n,n,n
SMILES,Sa ugtP lethal,TcdB GH inh,MazF activator,Mtb hypoxia rep,PfHsp40 yeast,RN4220 kill
CCN=C1S/C(=C\c2cn(CC)c3ccccc23)C(=O)N1CC,n,n,n,n,n,n
COc1ccc(C2CC(=O)C3=C(C2)NC(C)=C(C(=O)Nc2ccccc2C)C3c2coc3ccc(C)cc3c2=O)cc1OC (configuration not stated),n,x,n,n,63,n
COC(=O)c1ccc(C=Cc2c(-c3ccc(OC)cc3)oc3ccc(N4CCOCC4)cc23)cc1,n,x,x,n,x,n
C=CC[n+]1ccc(/C=C2\C=Cc3cc(C)ccc3N2CC)c2ccccc21,93,x,n,36,n,92
CCCC#Cc1cnc2c(c1)C(=O)N([C@@H](C)CO)C[C@H](C)[C@@H](CN(C)C(=O)c1ccc3c(c1)OCO3)O2,x,n,x,x,x,x
COC(=O)C1=C(C)N(Cc2ccccc2)C(=NCCCCO)NC1CCc1ccccc1 (configuration not stated),n,x,x,n,x,n
CCCN(C)C[C@H]1OCCCC[C@@H](C)Oc2ccc(NC(=O)Nc3ccccc3)cc2C(=O)N([C@H](C)CO)C[C@@H]1C,x,n,x,x,x,x
CN1C(=O)NC(c2ccc(O)cc2)C2=C1CN(c1ccc(O)cc1)C2=O (configuration not stated),n,19,n,n,n,n
CCCn1c2c(c(=N)c3c1CCC3)CCC2,n,n,n,n,n,n
COC(=O)Cc1[nH]n(-c2ccccc2)c(=O)c1C(C)=Nc1ccccc1,n,n,n,n,n,n
COc1ccccc1CN1C(CC(=O)O)c2cc(F)ccc2S1(=O)=O (configuration not stated),n,x,x,n,x,n
O=S(=O)(O)c1cc(Cl)cc(N=Nc2ccc(O)cc2O)c1O,x,n,n,x,58,x
COc1ccc(-c2nc(-c3cccnc3)no2)cc1,n,n,n,n,n,n
COC(=O)C1=C(c2cccc(OCc3ccccc3)c2)CC2CCC1N2C(=O)NCc1ccc(Br)cc1 (configuration not stated),n,x,x,n,x,n
CCn1c(SCC(=O)NN=Cc2c[nH]c3ccccc23)nnc1-c1ccc(C)cc1,n,x,x,n,x,n
Cc1nc2cc(C(=O)OCC(=O)Nc3cccc(Cl)c3)ccc2n1-c1ccccc1,99,n,n,n,n,n
C=CCSc1nc2c(c(C3CC=CCC3)c1C#N)CCC2 (configuration not stated),97,x,n,n,n,n
COc1ccc(NC(=O)c2sc3nc(-c4cccnc4)ccc3c2N)cc1OC,n,n,+,n,n,n
O=[N+]([O-])c1c(Nc2cccc(O)c2)cc(Cl)c2nonc12,x,n,n,x,n,x
CC1(C)C(C=C(Cl)Cl)C1C(=O)Nc1ccc([N+](=O)[O-])cc1 (configuration not stated),94,n,n,n,x,87
O=C(Nc1ccc(Cl)c(C(F)(F)F)c1)NC1CC2CCCC(C1)N2Cc1ccccc1 (configuration not stated),n,n,159,n,x,n
CC(C)OC(=O)CSc1nc2c(c(C3CC=CCC3)c1C#N)CCC2 (configuration not stated),n,n,n,n,n,n
Oc1ccc(Nc2nc(-c3ccccc3O)nc3ccccc23)cc1,n,n,n,n,u,n
O=C(NC(=S)Nc1ccc(Oc2ccc(Cl)cc2)cc1)c1ccccc1,85.8,x,n,x,n,n
CCOC(=O)c1c(SC)[nH]c2c(Cl)cccc2c1=O,n,n,n,n,93,n
SMILES,Sa ugtP lethal,TcdB GH inh,MazF activator,Mtb hypoxia rep,PfHsp40 yeast,RN4220 kill
CN(C)S(=O)(=O)c1cccc(NC(=S)NC(=O)c2ccco2)c1,n,n,n,n,n,n
CC(=O)Nc1ccc(N=Cc2nc(-c3ccc(C)cc3)oc2O)cc1,n,x,245,n,n,n
CC(Oc1ccc(Br)cc1)C(=O)Nc1nnc(C2CC2)s1 (configuration not stated),n,n,n,n,n,n
CCOC(=O)C1CCN(c2c(C(=O)c3ccccc3)cnc3ccc(Cl)cc23)CC1,100,n,n,x,n,n
CN(C)S(=O)(=O)c1cccc(NC(=S)NNC(=O)c2cc3ccccc3cc2O)c1,x,n,n,x,219,x
COc1ccc(CCNC(=O)c2ccc(Cl)cc2)cc1,n,x,n,37,n,n
Cc1nc2cc(C(=O)OCC(=O)NC34CC5CC(CC(C5)C3)C4)ccc2n1-c1ccccc1,n,x,n,n,n,n
Cc1cccc(N2C(=O)C(Oc3ccc(Cl)cc3Cl)C2C=O)c1C (configuration not stated),x,n,n,x,280,x
CC(=O)N1CCC(=NNS(=O)(=O)c2cccc([N+](=O)[O-])c2)CC1,n,x,53,n,n,n
